# Giardia kill: Small Molecules that selectively kill Giardia lamblia: qHTS; actives 0.15% (n = 340,000); Giardia lamblia trophozoite viability; AID 540267, 2011; activity change, % at 7.66 µM, hits read low; in the data active means activity change below about -80%; inconclusive means between about -30% and that limit;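 further: parasites exposed to compound for two days anaerobically before the ATP read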
#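 Anaerobic 48 hrs incubation at 37 deg C of 100 trophozoites/well with test compounds; ATPLite 1-Step luminescence, 15-30 min RT, reports cellular ATP as viability.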
# RXFP1 agonist: qHTS Assay for Agonists of the Relaxin Receptor RXFP1. HEK293T-RXFP1 cAMP TR-FRET, 30 min; response scale: percent of porcine relaxin response, buffer zero. Potency, µM (highest dose often 57.5 µM), usual class: activators. actives 0.3% (n = 370,000). AID 2676, 2010; active means well fitted activation curve with a large enough effect; inconclusive means small, poorly fitted or top-dose-only effect; further: nearly all actives have a fitted effect of over 60% in size
# Target sequence (Q9HBX9 whole entry, looked up): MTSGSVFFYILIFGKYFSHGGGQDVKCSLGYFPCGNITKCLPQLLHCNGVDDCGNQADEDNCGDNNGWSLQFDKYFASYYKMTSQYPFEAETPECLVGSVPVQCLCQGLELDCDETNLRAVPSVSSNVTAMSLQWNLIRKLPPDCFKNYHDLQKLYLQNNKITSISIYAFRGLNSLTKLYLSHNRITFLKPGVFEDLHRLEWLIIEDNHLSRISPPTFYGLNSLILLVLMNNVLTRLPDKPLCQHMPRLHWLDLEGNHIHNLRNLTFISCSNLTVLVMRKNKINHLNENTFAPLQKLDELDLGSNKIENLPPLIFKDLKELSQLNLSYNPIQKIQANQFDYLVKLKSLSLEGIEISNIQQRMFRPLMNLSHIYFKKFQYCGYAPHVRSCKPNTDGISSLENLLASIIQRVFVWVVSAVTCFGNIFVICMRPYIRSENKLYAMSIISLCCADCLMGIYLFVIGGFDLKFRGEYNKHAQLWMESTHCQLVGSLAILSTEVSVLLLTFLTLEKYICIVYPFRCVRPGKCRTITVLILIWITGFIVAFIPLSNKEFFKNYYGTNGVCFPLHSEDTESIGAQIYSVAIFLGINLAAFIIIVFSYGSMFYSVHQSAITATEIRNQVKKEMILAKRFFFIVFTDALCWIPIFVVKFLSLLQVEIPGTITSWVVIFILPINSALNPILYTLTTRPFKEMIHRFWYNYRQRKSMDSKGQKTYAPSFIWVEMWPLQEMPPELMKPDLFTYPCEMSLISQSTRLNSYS
#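 Agonist response is measured as cAMP accumulation in an RXFP1-transfected HEK293T line under PDE4 inhibition. Values are scaled between buffer-only and 29 nM porcine relaxin, and EC50s come from standard Hill equation fits.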
# RXFP1 antagonist: qHTS Assay for Antagonists of the Relaxin Receptor RXFP1 | activity change, negative = inhibition, % at 57.5 µM | HEK293-RXFP1, relaxin-stimulated cAMP HTRF, 30 min; hits give low values | Relaxin receptor 1 (Homo sapiens), Q9HBX9 | actives 0.59% (n = 350,000);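 active means activity change of -60% or lower, but not beyond a set lower limit; inconclusive means change between -60% and -40%, or beyond the set limit; inactive means change above -40%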
# gsp antagonist: qHTS for Antagonists of gsp, the Etiologic Mutation Responsible for Fibrous Dysplasia/McCune-Albright Syndrome: qHTS; gsp-mutant cells, cAMP HTRF, 30 min; Potency, µM (series often up to 76.9 µM), usual class: inhibitors; actives 0.4% (n = 340,000); AID 624288, 2012; calls by dose curve; cell line not stated here;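 further: intracellular cAMP measured with PDE inhibitor Ro 20-1724 present during compound exposure; nearly all actives have a fitted effect of over 65% in size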
#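 HTRF cAMP measurement after 30 min RT detection following 30 min, 37C compound treatment alongside […] (added as 300 uM solution) in G418-selected cells seeded at 2000/well and grown 16–24 h.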
# FBPA coupling cs: qHTS Assay for Inhibitors of Fructose-1,6-bisphosphate Aldolase from Giardia Lamblia: Coupling assay counterscreen; coupling enzyme system counterscreen, AmpLite Red fluorescence; activity change, negative = inhibition, % at 58.2 µM, hits read low; AID 2472, 2010; actives 0.67% (n = 290,000); in the data active means activity change below about -30%
#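 Final compound at 57.5 uM, incubated 10 min at RT with coupling enzyme reagent (glyceraldehyde-3-phosphate), then 20 min with substrate and AmpLite Red detection. Fluorescence read at 525/598 nm; tests interference with the coupling assay, not aldolase inhibition.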
# gsp ag: qHTS for Agonist of gsp, the Etiologic Mutation Responsible for Fibrous Dysplasia/McCune-Albright Syndrome: qHTS | gsp mutant cells, cAMP HTRF, 30 min | Potency, µM (series often up to 76.9 µM), actives largely listed as activators | actives 0.13% (n = 340,000); active means well fitted activation curve with a large enough effect; inconclusive means small, poorly fitted or top-dose-only effect, or another doubt; inactive means no such curve, though single readings can be large or run the other way; cell line not stated here;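 further: phosphodiesterase inhibitor Ro 20-1724 added with compounds to block cAMP breakdown; nearly all actives have a fitted effect of over 60% in size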
#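 Cells stably selected in G418 were plated at 2000/well, grown 16-24 hr, then given compounds in DMSO with the PDE inhibitor […] (300 uM solution added) for 30 min at 37C; cAMP was read by HTRF.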
# Numbers stand for hits; n = inactive; u = inconclusive; x = no result shown; [ ] = remark or other dose. Shown are actives, neighbours in structure and some others; about 1.6% of the full set was active somewhere.
SMILES,Giardia kill,RXFP1 agonist,RXFP1 antagonist,gsp antagonist,FBPA coupling cs,gsp ag
O=C(O)/C=C/c1ccc([N+](=O)[O-])o1,n,n,n,n,n,n
O=C(CCCN1C(=O)/C(=C/c2cccs2)SC1=S)Nc1cccc(O)c1,n,n,n,45µM,n,n
CC(C)(C)C(=O)Nc1ccc(Cc2ccncc2)cc1,n,x,n,n,x,n
COc1cc(/C=C2\C(=O)N(C)C(=S)N2C)ccc1O,n,n,n,n,n,n
c1ccc2c(c1)[nH]c1c(N3CCC4(CC3)OCCO4)ncnc12,n,n,n,32µM,n,n
CCCCCCCCCCCCCCC(O)C[N+](C)(CCO)CCO (stereo not given),n,x,-61,n,x,n
COc1ccc(Cl)cc1NC(=O)CCc1c(C)nc2c(c1C)c(=O)n(C)c(=O)n2C,x,n,x,x,x,x
Cc1ccc(C)c(NC(=S)/C(=C(\[O-])c2ccc(Cl)s2)[n+]2ccccc2)c1,n,n,n,n,-40,n
Brc1ccc(-c2ccc(CNCCSc3nnnn3-c3ccccc3)o2)cc1,x,14µM,n,x,x,x
CCN(CC)S(=O)(=O)c1cc(NC(=O)[C@@H](NC(N)=O)C(C)C)ccc1C,n,n,n,n,n,n[15.4 µM]
CN[C@@H](CCCN=C(N)N)C(=O)N[C@@H](CCCCN)C(=O)N1CCC[C@H]1C(=O)N[C@@H](Cc1c[nH]c2ccccc12)C(=O)N[C@H](C(=O)N[C@H](CC(C)C)C(=O)O)C(C)(C)C,x,x,x,x,n,x
O=C(Nc1ccc(Nc2ccccc2)cc1)c1ccco1,n,n,-81,n,n,n
Cc1cc([N+](=O)[O-])ccc1-c1ccc(/C=N/NC(=O)Cc2ccccc2)o1,n,n,n,n,n,u
Cc1sc2nc[nH]c(=S)c2c1-c1ccccc1,n,n,-91.2,n,n,n[15.4 µM]
COc1ccc(Nc2nc(NCCO)nc(N3CCCC3)n2)cc1,n,x,x,x,x,x
CCOC(=O)Cn1c(=O)oc2cc(S(=O)(=O)N3CCN(c4ccccn4)CC3)ccc21,u,n,x,n,n,n
O=C(C1CCN(S(=O)(=O)c2cccc3nsnc23)CC1)N1CC=C(c2ccccc2)CC1,n,n,n,u,n,n
CCCCCCCC(=O)N/N=C/c1ccc([N+](=O)[O-])o1,-88,n,n,n,n,n
Cc1cc(C)c[n+](C2=C([O-])c3ccccc3C(=O)/C2=N\S(=O)(=O)c2cccs2)c1,n,n,n,n,n,n
CC(=O)Oc1c(Br)cc(N(C(C)=O)S(=O)(=O)c2ccccc2)c2ccccc12,n,n,n,n,-45,n
NC(=O)c1c(NC(=O)C2COc3ccccc3O2)sc2c1CCN(Cc1ccccc1)C2 (stereo not given),n,n,-97,n,n,n[15.4 µM]
CCCOc1ccc(/C=N/Nc2cccc([N+](=O)[O-])c2)c(O)c1,n,n,n,n,n,n[15.4 µM]
O=C(CC1Nc2cccc3cccc(c23)NC1=O)Nc1ccccc1 (stereo not given),n,n,n,n,-40,n
C(=C\c1ccccc1)/C=N/Nc1nc2ccccc2s1,n,n,n,n,n,n
O=C(c1ccco1)N1CCNCC1,x,x,n,x,x,x
SMILES,Giardia kill,RXFP1 agonist,RXFP1 antagonist,gsp antagonist,FBPA coupling cs,gsp ag
CC(C)(C)[C@@H]1COC(=O)[C@H](Cc2ccc(F)cc2)C/C=C\C[C@H](CC(=O)N(CCO)Cc2ccccc2)C(=O)N1,n,x,x,u,x,n
CCO/C=C1/C(=O)N(C)C(=O)c2cc(OC)ccc21,n,n,n,n[15.4 µM],-43,n
CCOc1ccc(Cl)cc1/C=N/NC(N)=O,n,n,n,n,-39,u
CCOc1ccc(C(=O)N(Cc2ccc(C(C)C)cc2)Cc2ccco2)cc1,x,n,-78.6,x,x,x
O=[N+]([O-])c1ccccc1/C=C/C=N/n1c(-c2cc(-c3ccccc3)n[nH]2)n[nH]c1=S,n,n,-69.4,n,n,n[15.4 µM]
O=C(Nc1cc(-c2nc3ncccc3o2)ccc1Cl)c1ccc([N+](=O)[O-])o1,-83,n,n,n,n,n
CC(C)C(=O)NC(=S)Nc1c(Cl)ccc2nsnc12,n,n,n,n,n,n[15.4 µM]
CCN(CC)c1ccc2cc(-c3nc4ccccc4n3C)c(=O)oc2c1,n,n,n,n,n,u
Cc1ccc2[nH]nc(C(=O)N3CCCC(C(=O)c4ccc(Cl)cc4)C3)c2c1 (stereo not given),n,n,n,14µM,n,n[15.4 µM]
CNC(=O)Oc1ccc2c(c1)[C@]1(C)CCN(C)C1N2C (stereo not given in full),n,n,x,n,x,x
O=C(Nc1ccc2nc(SCC(=O)N3CCCC3)sc2c1)c1cccc(F)c1,x,n,-100.8,x,x,x
CCCn1c(NC(=O)c2ccc([N+](=O)[O-])o2)nc2ccccc21,u,n,n,n,x,n
CC1CCN(C(=O)C2CCCCN2S(=O)(=O)c2cccc([N+](=O)[O-])c2)CC1 (stereo not given),n,n,n,50µM,n,n
C[C@H](Cc1nc2c(cnn2-c2ccccc2Cl)c(=O)[nH]1)C(F)(F)F,x,x,x,x,n,x
COc1ccc(-n2cc(-c3ccccc3)c3c(=O)[nH]cnc32)cc1,n,n,n,n,n,n[15.4 µM]
COc1ccccc1Nc1c2c(nc3ccc(NC(=O)c4cccc(F)c4)cc13)CCCC2,x,n,-75,x,x,x
Cc1ccc(-c2csc(/C=C3/SC(C)C(=O)N3CC(=O)Nc3ccccc3F)n2)cc1 (stereo not given),n,x,-84,n,x,n
CSc1ccc(C2C(C(=O)c3ccco3)=C(O)C(=O)N2c2nnc(SC)s2)cc1 (stereo not given),n,15.8µM,n,n,x,u
O=C(Nc1ncccn1)c1ccc([N+](=O)[O-])o1,-93,18µM,n,x,n,n[15.4 µM]
COc1ccc(/C=C2\CC/C(=C\c3ccc(OC)c(OC)c3)C2=O)cc1OC,n,n,n,n,n,n
CCCOc1ccc(C2C(C(=O)c3ccco3)=C(O)C(=O)N2CCN2CCOCC2)cc1OC (stereo not given),x,n,x,x,n,x
Cc1ccc(NC(=S)N2CCOCC2)cc1,n,n,n,n,n,n

# Screening results as filed in PubChem BioAssay.
